Results as given in PubChem BioAssay AID1259421 (Broad Institute, 2018).
Values joined by “and” are separate entries in the source; they are usually repeats but may differ in a detail not shown here. Equal entries are not always repeated. The campaign covered roughly 6,400 compounds. About 610 (9.5%) were called active. No stated cut-off is given here; in the data, active means activity change below about -70%; inconclusive means no clear call, values can overlap the other calls; inactive means above that. The sample as a whole holds a higher share of actives than the screen did. The source holds several records for some structures; these can differ, active in one and inactive in another. Where a SMILES comes first, the peptide text is derived from it.

test: T. gondii ME49Luc in HeLa cells, luciferase assay, 72 h, no IFN-y (AID 1259421); conditions: stronger effect = lower value, concentration not given here

Row | SMILES | activity change, negative = inhibition
1 | O=C(O)c1ccc(N2C(=O)/C(=C/c3ccc(-c4ccc([N+](=O)[O-])cc4)o3)C=C2c2ccccc2)cc1 | 14.9% (inactive)
2 | CC(=O)OCC(=O)[C@@]12OC3(CCCC3)O[C@@H]1CC1C3CCC4=CC(=O)C=C[C@]4(C)[C@@]3(F)[C@@H](O)C[C@@]12C (some centres undefined) | -7.19% (inactive) and -8.15% (inactive)
3 | O=C(Nc1ncc(SCCN2CCCC2)s1)[C@]1(c2ccc(S(=O)(=O)C3CC3)cc2)C[C@H]1C1CCCCC1 | -76.3% (active) and -62.6% (inactive)
4 | COc1ccc2nc([S@@](=O)Cc3ncc(C)c(OC)c3C)[nH]c2c1 | -6.99% (inactive) and 19.3% (inactive)
5 | C=C1/C(=C\C=C2/CCC[C@]3(C)[C@@H]([C@H](C)CCCC(O)(C(F)(F)F)C(F)(F)F)CC[C@@H]23)C[C@@H](O)C[C@@H]1O | 7.67% (inactive)
6 | C=C1CCC2C(CC2(C)C)C(=O)CCC1O (centres undefined) | 4.7% (inactive)
7 | COc1cc(N2CCC(N)CC2)ccc1Nc1ncc(Cl)c(-c2c[nH]c3ccccc23)n1 | -81% (active)
8 | O=C(O)CCc1c[nH]c2ccccc12 | 16.9% (inactive)
9 | N#Cc1ccccc1OCC(O)CNCCNC(=O)Nc1ccccc1 (centres undefined) | 10.2% (inactive) and -13.2% (inactive)
10 | NCC(=O)N1C[C@H](NC(=O)c2ccccc2)C[C@H]1C(=O)O | 17.6% (inactive)
11 | CC(C)(C)Sc1c(CC(C)(C)C(=O)O)n(Cc2ccc(Cl)cc2)c2ccc(OCc3ccc4ccccc4n3)cc12 | 12.6% (inactive)
12 | C=CC(=O)Nc1cccc(Nc2nc(Nc3ccc(OCCOC)cc3)ncc2F)c1 | -10% (inactive)
13 | Cn1c(C#N)ccc1-c1ccc2c(c1)C(C)(C)OC(=S)N2 | -80.3% (active)
14 | O=C(CNC(=O)c1ccc(Cl)cc1)NO | 36.3% (inactive)
15 | C[C@H](N)C(=O)N[C@@H](CCC(N)=O)C(=O)O (H-Ala-Gln-OH) | 3.92% (inactive)
16 | COc1ccc(-c2oc3ccccc3c(=O)c2O)cc1OC | 17.9% (inactive)
17 | Cc1ccc(NC2=CC(=O)c3sc(C)nc3C2=O)cc1 | -74.1% (active)

Row | SMILES | activity change, negative = inhibition
18 | Cc1ccccc1N=C(N)Nc1ccccc1C | 5.45% (inactive) and 4.9% (inactive)
19 | COc1ccc(N2CCOCC2)c2sc(NC(=O)N3CCC(C)(O)CC3)nc12 | 12.2% (inactive)
20 | O=C(O)[C@H]1CN(CCCP(=O)(O)O)CCN1 | 4.53% (inactive)
21 | CCCCOc1ccc(CC(=O)NO)cc1 | -24.4% (inactive) and -36.9% (inactive)
22 | CCCCCCOc1nsnc1C1=CCCN(C)C1 | -26.8% (inactive)
23 | O=c1ccc2ccc(OCCCCN3CCN(c4cccc5sccc45)CC3)cc2[nH]1 | 10.5% (inactive)
24 | FC(F)(F)c1ccccc1-n1ccnc1 | -1.27% (inactive)
25 | O=c1n(CC2CO2)c(=O)n(CC2CO2)c(=O)n1CC1CO1 (centres undefined) | 36.1% (inactive)
26 | CC(=O)O[C@H]1C[C@@]2(C)[C@@H](C[C@@H](O)C3[C@]2(C)CC[C@H]2[C@H](C)[C@H](O)CC[C@]32C)/C1=C(/CCC=C(C)C)C(=O)O (some centres undefined) | -16.8% (inactive) and -21.5% (inactive)
27 | CC(C)n1nnc2cc(C(=O)O)ccc21 | 9.2% (inactive) and 12.9% (inactive)
28 | NC(=O)N/N=C/c1ccc([N+](=O)[O-])o1 | -68.6% (inactive) and -50.1% (inactive)
29 | CCCN(CCc1cccs1)[C@H]1CCc2c(O)cccc2C1 | 10.9% (inactive)
30 | CCN(CC)c1ccc(/C=N/NC(=O)c2ccc(O)cc2)cc1 | 29.5% (inactive) and 44.8% (inactive)
31 | CC(C)(C)[C@@]1(O)CCN2C[C@@H]3c4ccccc4CCc4cccc(c43)[C@H]2C1 | 13.9% (inactive)
32 | CC(=O)Nc1nc(C)c(-c2ccc(Cl)c(S(=O)(=O)NCCO)c2)s1 | -78.9% (active)
33 | CCCCCCCCCCCCCCCCCCCCCCCCC(=O)O | 11.5% (inactive)
34 | CC(=O)O[C@@H]1CC2C(C)(C)C(=O)CC[C@]2(C)C2CC[C@@]3(C)[C@H](c4ccoc4)OC(=O)C4OC43[C@@]21C (some centres undefined) | 21.5% (inactive)
